Assay outcomes deposited in PubChem by The Scripps Research Institute Molecular Screening Center.
Only a selection was taken, and hits are over-represented in it overall.
SF-1 inh: inhibitors of human nuclear receptor SF-1; CHO-K1 Gal4-SF-1 LBD luciferase reporter; inhibition, % at 10 µM; 65,000 tested, 0.55% active;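 active = inhibition above the mean inhibition of all tested compounds plus 3 SD, cut at about 48% in these data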
Target sequence (Q13285 whole entry, looked up, the tested form may be a part): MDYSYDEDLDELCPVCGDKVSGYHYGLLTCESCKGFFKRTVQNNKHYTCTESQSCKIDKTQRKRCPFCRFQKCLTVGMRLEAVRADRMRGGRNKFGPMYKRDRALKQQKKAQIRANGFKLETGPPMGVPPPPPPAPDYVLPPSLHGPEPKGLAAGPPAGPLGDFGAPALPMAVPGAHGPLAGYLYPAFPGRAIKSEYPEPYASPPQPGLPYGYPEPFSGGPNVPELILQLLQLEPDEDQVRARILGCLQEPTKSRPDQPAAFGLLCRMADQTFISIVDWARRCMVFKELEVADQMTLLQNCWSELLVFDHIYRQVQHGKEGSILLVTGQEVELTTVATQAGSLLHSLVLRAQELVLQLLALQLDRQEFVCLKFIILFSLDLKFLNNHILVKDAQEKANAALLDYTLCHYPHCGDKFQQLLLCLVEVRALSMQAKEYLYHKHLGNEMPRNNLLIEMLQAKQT
Hits are given with their value; i = inactive.

SMILES	SF-1 inh
Cc1ccc(-c2noc(CCCC(=O)N3CCOCC3)n2)cc1	i
CN(C)S(=O)(=O)c1ccc(C(=O)N2CCC(c3nc4ccccc4o3)CC2)cc1	i
COC(=O)c1ccc(C(=O)OC)c(NC(=O)CSc2nnc(-c3ccccc3Cl)o2)c1	i
COc1ccc(C(=O)Nc2cccc(OC)c2)cc1	i
Cc1ccc(N=Cc2ccc[nH]2)c(O)c1	i
CC(=O)c1c(C)[nH]c(C)c1C(C)=O	i
CCOc1ccccc1C(=O)N1CCN(c2cccc(Cl)c2)CC1	55.2
COC(=O)c1ccc(C(c2c(N)n(Cc3ccccc3)c(=O)n(C)c2=O)N2CCOCC2)cc1 (centres undefined)	i
O=C(COc1ccc(F)cc1Br)N1CCc2ccccc21	i
Cc1cc(C)cc(-n2cc3c(=O)n(C)c(=O)n(C)c3c2)c1	i
O=C(NCCCN1CCOCC1)c1csc2c1CCCC2	74.0
CCc1c(C#N)c(N)nc(SCC(=O)OCc2ccccc2)c1C#N	i
CC(C)C1N=C2c3ccccc3N=C(SCc3cc(=O)n4ccccc4n3)N2C1=O (centres undefined)	i
c1ccc(-c2nnc(-c3ccccn3)nn2)nc1	i
CCOC(=O)c1oc2ccc(S(=O)(=O)Nc3ccc4c(c3)n(C)c(=O)n4C)cc2c1C	57.2
CC(=O)c1c(C)[nH]c(C(=O)Nc2ccc3c(c2)OCCO3)c1C	i
O=C(Nc1ccc2c(c1)OCO2)c1c(F)cccc1F	i
c1cn(CC2(Cn3ccnc3)COC2)cn1	i
COc1ccc([C@@H]2Sc3ccccc3N(CCN(C)C)C(=O)[C@@H]2OC(C)=O)cc1	i
CCN(CC)S(=O)(=O)c1ccc(C(=O)NCc2n[nH]c(=S)n2Cc2ccccc2)cc1	i
COc1ccc(-c2cc(C(=O)N3CCCCC3)no2)cc1OC	i
CC(=O)N1CCN(c2ccc(Oc3nnnn3-c3ccccc3)cc2)CC1	i
Cc1ccc(OCc2nc(-c3ccccc3)no2)c(C)c1	i
Cc1ccc(NC(=O)CSC2=C(C#N)C(c3ccc4c(c3)OCO4)C3=C(CCCC3=O)N2)c(C)c1 (centres undefined)	i
Cc1c(C(=O)N2CCOCC2)[nH]c2c1C(=O)CC(c1ccccc1Cl)C2 (centres undefined)	i
SMILES	SF-1 inh
O=C(Nc1cccc(-c2nnc(-c3ccccc3)o2)c1)C1CCCCC1	i
COc1cccc(NC(=O)N2CCN(c3cccc(C)c3)C(C)C2)c1 (centres undefined)	i
COc1cccc(-n2nc(C(=O)O)c3ccccc3c2=O)c1	i
CSc1nc(=NC(C)=O)ss1	i
Cc1cc(C)nc(NC2=NCC(=O)N2c2ccc3c(c2)OCCO3)n1	i
CCOC(=O)c1sc(NC(=O)C2CC2)nc1C	i
CC(=O)NC1Sc2ccccc2N=C1c1ccccc1 (centres undefined)	i
Cc1cccc(-c2nc(C#N)c(NC3CCCCC3)o2)c1	i
O=C(Nc1nnc(C2CC2)o1)c1ccc(S(=O)(=O)N2CCCc3ccccc32)cc1	49.1
Cc1ccc(-c2nsc3c(N4CCC(C(N)=O)CC4)ncnc23)cc1	49.0
COc1ccc(-c2nc(C)c(C(C)=O)n2O)cc1OC	i
O=C(Nc1ccc2sccc2c1)c1ccc(Cl)s1	i
COC(=O)COc1ccc(S(=O)(=O)NCc2ccncc2)cc1	i
CS(=O)(=O)c1ccc2nc(NC(=O)c3ccco3)sc2c1	i
Cc1cc(C)n(-c2ccc3cccc(NS(C)(=O)=O)c3n2)n1	78.7
N#CC1=C(N)C(C#N)(C#N)[C@H](c2ccncc2)[C@H]2CN(C(=O)OCc3ccccc3)CC=C12	48
CSC1=C(C#N)C(c2ccc(Cl)cc2)C2=C(CC(C)(C)CC2=O)N1 (centres undefined)	52.5
Cc1cc(C)c(C(=O)CSc2n[nH]c(=O)n2C2CC2)cc1C	i
O=C(c1ccccc1F)N1CCN(S(=O)(=O)c2ccc(S(=O)(=O)N3CCCCC3)cc2)CC1	i
O=C(NC1CC1)C1CC(=O)N(C2CCCCC2)C1 (centres undefined)	i
COc1cc(CNC2CCC(C)C2)cc(OC)c1 (centres undefined)	i
COc1ccc(C2=CSC3=NCCN23)cc1F	i
Cc1ccc(-n2nc(C)c(C3C(C#N)=C(N)OC4=C3C(=O)CC(C)(C)C4)c2Cl)cc1 (centres undefined)	i
Cc1c(C(=O)O)oc2ccc(S(=O)(=O)NCc3ccc4c(c3)OCO4)cc12	i
O=C(CSc1nnc(Cc2cc(=O)[nH]c(=O)[nH]2)n1-c1ccc(F)cc1)N1CCCCC1	i
SMILES	SF-1 inh
CN(C)c1ccc(N/C=C/C(=O)c2ccccc2)cc1	65.5
CCN(C)c1ccc(/C=N\n2nnnc2N)cc1	i
c1ccc(-c2nc3ccccc3s2)nc1	i
O=C(CN1C(=O)NC2(CCCCCC2)C1=O)c1ccc2c(c1)OCCO2	i
Oc1c(CN2CCN(c3ccccn3)CC2)cc(Cl)c2cccnc12	67.1
O=C(CCc1c[nH]c2ccccc12)NCC1CCCO1 (centres undefined)	i
O=C(COc1ccc(Cl)cc1Cl)Nc1ccccn1	i
CC(C)(C)n1ncc2c(=O)n(CC(=O)NCc3ccc(F)cc3)cnc21	i
COC(=O)c1cc(S(=O)(=O)N2CCC(C)CC2)ccc1F	i
COc1cccc2cc(NC(=O)C3CCCCC3)c(=O)oc12	i
COc1ccc(-c2noc(CCCC(=O)NCCc3ccccc3)n2)cc1OC	60
CCOC(=O)C1CCN(c2ncnc3c2cnn3-c2ccc(Cl)cc2)CC1	56.1
COc1ccccc1OC(=O)C1CC(=O)N(c2ccc(Cl)cc2)C1 (centres undefined)	i
CCOC(=O)c1c(C)n(CC(O)c2ccccc2)c2ccc(O)cc12 (centres undefined)	i
Clc1ccc(-n2ncc3c(N4CCCC4)ncnc32)cc1	61.0
CCn1c(-c2ccc(N(C)C)cc2)nc2ccccc21	i
COCCn1c(SCCN2CCCCC2)nc2ccccc2c1=O	i
Cc1csc(SCCN2C(=O)c3ccccc3C2=O)n1	i
CCOc1ccccc1NC(=O)CSc1nc2cccnc2n1C	i
CCc1ccc(-c2nnn(CCC(=O)OC)n2)cc1	51.5
COc1ccc(-c2noc(CCCC(=O)O)n2)cc1	56.6
CSc1nc(C)c2c(c1C#N)CCCC2	i
Cc1oc2cc(O)cc(O)c2c(=O)c1-c1ccc2c(c1)OCCCO2	i
COc1ccc(N(CC(=O)NC2CCCCC2)S(=O)(=O)c2cccnc2)cc1	i
CC(C)CCNC(=O)C1CCN(S(=O)(=O)c2ccc3c(c2)CCC(=O)N3)CC1	i
SMILES	SF-1 inh
CC(C(=O)NC1CCCC1)N(Cc1ccc2c(c1)OCO2)C(=O)c1snc(C(N)=O)c1N (centres undefined)	i
COc1ccc(-c2cc(C(=O)O)c(C)o2)cc1OC	51
CCC(=O)NC1(C(F)(F)F)C(=O)NC(C)=C1C#N (centres undefined)	i
COc1ccc(CCNc2ncnc3c2oc2ccccc23)cc1OC	72
CCC(C(=O)N1CCc2ccccc2C1)n1nc(C)n2c(cc3occc32)c1=O (centres undefined)	i
CCN1CCN(c2ncc(C(=O)N3CCCc4ccccc43)c3ccccc23)CC1	i
Cc1cc2c(cc1C)NC(c1c(C)n(C)n(-c3ccccc3)c1=O)C1=C(CC(C)(C)CC1=O)N2 (centres undefined)	i
Cc1csc(NC(=O)c2sc3nc(-c4cccs4)ccc3c2N)n1	i
CCOC(=O)COc1nc(Nc2ccccc2C)nc(N(C)C)n1	i
Cc1cc(=O)oc2cc(OCC(=O)OCc3nnc(-c4ccccc4)o3)ccc12	i
CCc1ccc(N2CCCn3c2nc2c3c(=O)n(CCN3CCOCC3)c(=O)n2C)cc1	i
COc1ccc(CNC(=O)C2CCCN(S(=O)(=O)c3cnc[nH]3)C2)cc1 (centres undefined)	i
